# This is a sample that favours compounds with a hit; in the whole collection about 1.1% have one here.
# MOR-DOR inv ag – inverse agonists of MOR-DOR heterodimerization, primary screen, cell-based, luminescence | Mu-type opioid receptor (Homo sapiens) + Delta-type opioid receptor (Homo sapiens), … | cell-based MOR-DOR heterodimer luminescence, inverse agonism | inhibition, % at 9.3 µM | 0.21% of 340,000 active | AID 504357, 2011; in the data active = inhibition above about 22%, passing the limit was not always enough;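 also: 0% = cells with DMSO and 100% = wells without cells with DMSO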
# MOR-DOR ag-1 – agonists of OPRM1-OPRD1 heterodimerization, primary screen, cell-based, luminescence. cells. AID 504326, 2011. activation, % at 9.3 µM. 0.3% of 340,000 active. Mu-type opioid receptor (Homo sapiens) + Delta-type opioid receptor (Homo sapiens), …;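 also: 0% = vehicle-treated cells and 100% = reference agonist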
# HTR5A inv ag – HTR5A inverse agonists in luminescence cell assay, primary screen, counter-screen for OPRM1-OPRD1 heterodimer inverse agonist project, full-deck HTS; inhibition, % at 9.3 µM; 0.083% of 340,000 active; HTR5A cell line, inverse agonism; in the data active = inhibition mostly above about 23%, no sharp cut-off; inactive = mostly below about 18%;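 also: 0% = cells with DMSO and 100% = no-cell wells with DMSO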
# Target sequence (P47898 whole entry, looked up): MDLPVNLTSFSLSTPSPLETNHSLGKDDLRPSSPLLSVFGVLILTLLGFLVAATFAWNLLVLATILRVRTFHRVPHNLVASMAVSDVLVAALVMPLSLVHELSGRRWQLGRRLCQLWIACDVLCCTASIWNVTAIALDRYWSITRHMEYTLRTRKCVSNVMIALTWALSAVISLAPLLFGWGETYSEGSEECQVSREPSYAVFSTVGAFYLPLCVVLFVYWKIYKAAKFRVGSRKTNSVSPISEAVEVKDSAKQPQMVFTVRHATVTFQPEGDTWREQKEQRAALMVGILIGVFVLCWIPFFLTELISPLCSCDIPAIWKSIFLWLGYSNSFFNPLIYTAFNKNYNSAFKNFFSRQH
# HTR5A ag – HTR5A agonists in luminescence cell assay, primary screen, counter-screen for OPRM1-OPRD1 heterodimer agonist project, full-deck HTS; 5-hydroxytryptamine receptor 5A (Homo sapiens), P47898; 0.61% of 340,000 active; cell-based; activation, % at 9.3 µM; in the data active = activation mostly above about 9.5%, no sharp cut-off; inactive = mostly below about 7.6%;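 also: 0% = cells with vehicle only and 100% = reference agonist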
# MOR-DOR ag-2 – OPRM1-OPRD1 heterodimerization promoters, counter-screen for HTR5A agonist project, cell-based, luminescence; shares compounds with HTR5A ag; U2OS counter-screen cells, complementation luminescence, 3 h; activation, % at 9.3 µM; 13% of 800 active; AID 504913, 2011
# HTR5A ag confirm – HTR5A agonists, retest of hits, confirmation, cell-based, luminescence; HTR5A agonist cell assay; 17% of 800 active; shares compounds with HTR5A ag; activation, % at 9.3 µM; in the data active = activation above about 17%;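 also: 0% = cells with vehicle only and 100% = full reference agonist response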
# * hit, by the source's call; nt = no result shown. Rule as the data show it, unless noted: active = activation above about 18%; inactive = the rest.
SMILES,MOR-DOR inv ag,MOR-DOR ag-1,HTR5A inv ag,HTR5A ag,MOR-DOR ag-2,HTR5A ag confirm
CN(C)c1ccc(S(=O)(=O)c2ccc(Cl)cc2)cc1,-29,5,24,16*,2,2
Cc1ccc2[nH]c(=O)c3cc(C(=O)N(CCCOC(C)C)Cc4ccco4)sc3c2c1,-34,6,-83,27*,11,13
CCOC(=O)c1cccc(NC(=O)C2CCC(CNc3c(N4CCOCC4)c(=O)c3=O)CC2)c1 (stereo not given),9,-2,-57,22*,1,1
CS(=O)(=O)c1ccc2nc(NC(=O)CCNC(=O)c3ccc([N+](=O)[O-])cc3)sc2c1,-17,3,-59,20*,1,4
CCn1c(=NC(=O)c2ccco2)sc2cccc(F)c21,-9,2,-62,20*,3,-1
O=C(CNc1ccccc1Cl)N/N=C1\CCCc2ccccc21,-39,8,-10,21*,20*,36*
CCc1ccc(CCC(=O)Nc2ncc(Cc3ccccc3Cl)s2)o1,-18,3,-59,17*,22*,12
Cc1cc(C)c2c(c1)SC1=NC(c3ccccc3)(C(F)(F)F)NC(=O)N12 (stereo not given),-30,5,8,16*,3,5
COC(=O)COc1ccc(C(=O)Cn2c(NCCCO)nc3ccccc32)cc1,12,-2,3,-1,nt,nt
CN(C)C(CNC(=O)c1cccs1)c1cccnc1 (stereo not given),2,0,-12,2,nt,nt
COC(=O)c1cc(NS(=O)(=O)c2ccc(N3CCOCC3)c(N)c2)cc(C(=O)OC)c1,-22,4,-52,15*,5,-12
Cc1ccc(CN2C(=O)C(CC(C)C)Nc3ncnc(N4CCN(c5ccccc5)CC4)c32)cc1 (stereo not given),8,-1,9,5,nt,nt
Cc1cc(OC(=O)c2ccccc2Cl)cc(=O)n1C,-7,2,-3,16*,123*,-4
O=C1CC(c2ccco2)Sc2ccccc2N1 (stereo not given),8,-2,4,-1,nt,nt
C(=C\c1nccc2c1[nH]c1ccccc12)/c1ccccc1,-6,1,-16,4,nt,nt
CCOc1ccc(S(=O)(=O)NN)cc1,17,-3,-85,14*,-2,0
Cc1cccc(NC(=S)N(Cc2ccc(Br)cc2)Cc2ccc(C(=O)O)cc2)c1,13,-2,8,-3,nt,nt
Cc1[nH]nc(-c2ccc(OCc3cnn(-c4ccccc4)c3)c(C)c2O)c1Oc1ccccc1,-64,14,-27,22*,19*,10
COc1ccc(NC(=O)CN(C)C(=O)C2CC(=O)N(c3cccc4ccccc34)C2)cc1 (stereo not given),-3,1,-40,16*,0,-2
O=C(NCc1ccco1)c1cc(C(=O)C2CC2)c[nH]1,8,-2,-44,17*,0,6
Fc1cccc(Cl)c1CSC1=NCCS1,-17,2,-12,2,nt,nt
Cc1sc2ncnc(NCC(c3ccccc3)N(C)C)c2c1C (stereo not given),-41,6,-11,4,nt,nt
O=C(COC(=O)CCOc1ccccc1)NCCc1ccccc1,11,-2,4,-1,nt,nt
CN1C(=O)c2ccccc2N(C)C1c1cccc(O)c1 (stereo not given),23,-5,-17,5,nt,nt
COC(=O)c1ccc(NC(=O)c2cc[n+](Cc3ccccc3)cc2)cc1,8,-2,-13,15*,0,3
COc1ccc(C(=O)Cc2ccc(OC)c(OC)c2)c(OC)c1,-17,3,-44,19*,4,5
C=CCN=c1sc(C(=O)OC)cc(=O)n1CC=C,15,-3,-19,6,nt,nt
CCn1c(N2CCN(S(=O)(=O)c3ccc(Cl)cc3)CC2)nc2ccccc21,-20,4,-41,16*,3,-1
